Test results taken from PubChem BioAssay (NCI).
The panel holds about 83,000 compounds, 20% with a hit somewhere; the sample as a whole holds those more often.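 Cells were grown in 96-well plates and exposed to the test compound at a single concentration for 48 hours; results are reported as percent growth, with values below 10 considered active.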 Values without a mark were called inactive. Active and inactive are the calls of the source.

Key:
Assay in all cases: NCI-60 one-dose screen, 48 h (100 = growth as untreated, 0 = no growth, -100 = all killed)
Conditions in all cases: 10 µM unless noted
T-47D breast = system: T-47D breast
BT-549 breast = system: BT-549 breast
MDA-MB-435 melanoma = system: MDA-MB-435 melanoma
SW-620 colon = system: SW-620 colon
MCF7 breast = system: MCF7 breast
HCT-116 colon = system: HCT-116 colon
HCC-2998 colon = system: HCC-2998 colon
KM12 colon = system: KM12 colon

SMILES	growth (T-47D breast)	growth (BT-549 breast)	growth (MDA-MB-435 melanoma)	growth (SW-620 colon)	growth (MCF7 breast)	growth (HCT-116 colon)	growth (HCC-2998 colon)	growth (KM12 colon)
CC/C(=C(\c1ccc(O)cc1)c1ccc(OCCN(C)CCN(C)C(=O)CCC(=O)c2c(C)[nH]c(/C=C3\N=C(c4ccc[nH]4)C=C3OC)c2C)cc1)c1ccccc1	69.3%	103%	63.8%	66.2%	34.3%	65.2%	92.2%	42.4%
CCSc1nnc(NC(=O)COc2ccc(Cl)cc2C)s1	96%	110%	84%	102%	91%	103%	131%	109%
C[N+](C)(C)c1ccc(CC2c3ccccc3-c3ccccc32)cc1	51.1%	59.2%	90.4%	86.2%	84.1%	73.3%	88.8%	77%
C=CCN=C1NC(=O)/C(=C/c2cc(C(C)(C)C)c(O)c(C(C)(C)C)c2)S1	47.1%	55.6%	-2.99% (active)	63.5%	43.8%	46.4%	89.8%	61.4%
COc1ccc(NC(=O)CSc2nc3ccccc3c(=O)n2Cc2cc(OC)c(OC)c(OC)c2)cc1	84%	89.1%	101%	104%	93.8%	89.5%	109%	97.7%
COc1cc(NCCCN=C(N)NC(N)=NC(C)C)c2ncccc2c1	-2.75% (active)	65.1%	96.9%	86.6%	-52.9% (active)	17.3%	55.8%	30.6%
CCn1cc(C(=O)O)c(=O)c2cc(F)c(N3CCN(S(=O)(=O)c4cccc5ccccc45)CC3)cc21	5.29% (active)	-4.35% (active)	11.4%	22.8%	14.6%	5.45% (active)	31.6%	11.7%
COc1ccc(-c2nc3sccn3c2-c2ccnc(NCCNS(=O)(=O)c3ccc(C(F)(F)F)cc3)n2)cc1	-11.8% (active)	2.22% (active)	2.65% (active)	33.7%	8.53% (active)	10%	23.7%	4.4% (active)
N#CC1=C(N)n2nc(-c3ccncc3)nc2NC1c1cccc2ccccc12 (stereo unspecified)	66.2%	90.1%	88.1%	100%	80.5%	87.9%	105%	97.6%
O=C1CCC(=O)N1Cc1ccccc1	113%	111%	99.4%	100%	91.5%	98.6%	101%	96.4%
COc1ccc2c(c1)C(C)Cc1c(N(C)C)ncnc1N2C (stereo unspecified)	34.7%	17.7%	-5.79% (active)	21.4%	19.5%	23.7%	74.6%	23.6%
c1ccc2c(c1)Oc1ccccc1C2C1c2ccccc2Oc2ccccc21	81.4%	106%	99.4%	97.7%	95.4%	84.2%	99.9%	95.2%
CNC(=O)c1cc(Oc2ccc3c(c2)sc2nc(-c4ccc(Cl)cc4)cn23)ccn1	79%	87.8%	97.7%	97.3%	72%	80.9%	90.1%	92.9%
O=C(O)C(Cc1ccccc1)N1C(=O)/C(=C/C(Cl)=C/c2ccc([N+](=O)[O-])cc2)SC1=S (stereo unspecified)	1.08% (active)	-28.1% (active)	-41.7% (active)	5.12% (active)	26.1%	-59.5% (active)	3.58% (active)	14.8%
Cc1cccc(-n2c(C)nc3ccc(NC(=O)NCCCl)cc3c2=O)c1	103%	101%	99.2%	97.3%	86.1%	103%	114%	106%
NC(C(=O)O)C(O)c1ccc(OCc2ccccc2)c(OCc2ccccc2)c1 (stereo unspecified)	88.1%	95%	102%	97%	87.3%	101%	115%	100%
Nc1c(C(=O)Nc2ccccc2)sc2nc3c(cc12)CCCCC3	42.2%	48.8%	-50.7% (active)	24.2%	12.1%	11.2%	43.5%	12.2%
CC/C=C\C/C=C\C[C@H]1C/C=C2/C(=O)C=C[C@H]2C/C=C\CCC(=O)O1	12.9%	-7.41% (active)	3.37% (active)	-4.82% (active)	20%	-63.4% (active)	-59.2% (active)	-34.5% (active)
O=C1c2ccccc2C(=O)c2c1oc1oc3c(c(=O)c21)c(=O)n(-c1ccccc1)c1ccccc31	4.47% (active)	12.3%	87.8%	18.6%	51.6%	41.7%	42.9%	18.9%

SMILES	growth (T-47D breast)	growth (BT-549 breast)	growth (MDA-MB-435 melanoma)	growth (SW-620 colon)	growth (MCF7 breast)	growth (HCT-116 colon)	growth (HCC-2998 colon)	growth (KM12 colon)
ClC1=C(Cl)C(Cl)=C(Cl)C1=Cc1ccc(Cl)cc1Cl	-0.12% (active)	-26.3% (active)	-52.4% (active)	-43.9% (active)	4.25% (active)	-55.5% (active)	-89.7% (active)	-78.9% (active)
CCN1C(=O)N[C@H]2[C@@H]3NC(=O)c4ccc(Cl)n4[C@@H]3C[C@]21O	-7.84% (active)	-23.4% (active)	0.981% (active)	3.96% (active)	1.38% (active)	0.673% (active)	2.42% (active)	5.68% (active)
CCCCC(N)(C(=O)O)C1CCCC1 (stereo unspecified)	110%	103%	104%	105%	91.4%	101%	112%	113%
Oc1ccc(Cl)cc1-c1cc(-c2ccc(Cl)cc2)n[nH]1	30.9%	84%	84.9%	81%	3.03% (active)	43.8%	22%	29.6%
Cc1ccc2c(c1)C(C)Cc1c(N(C)C)ncnc1N2C (stereo unspecified)	34.8%	30.6%	-6.18% (active)	20.6%	16.9%	19%	58.2%	26.2%
COc1ccc(-c2nc(-c3ccccc3)c(-c3ccccc3)n2C2CC2)cc1OC1CCCCC1	58.4%	97.3%	72.5%	58.2%	52%	38.8%	83.2%	62.2%
Nc1nn2cc(-c3ccc(Cl)s3)nc2c2ccccc12	55.8%	105%	93.4%	98.6%	44.3%	77.6%	92.4%	79.2%
Cc1c(C(=O)NCc2ccccc2)[n+](=O)c2cc(F)ccc2n1[O-]	107%	121%	93.5%	107%	97.1%	97.9%	88.4%	111%
COc1ccc(-c2nnc(COc3ccc(NC(=O)Nc4ccc(Cl)c(C(F)(F)F)c4)cc3F)o2)cc1	9.17% (active)	-2.18% (active)	4.03% (active)	9.95% (active)	2.31% (active)	4.43% (active)	13.8%	4.64% (active)
Cc1cc(Nc2nc(C(=O)Nc3ccccc3)nc3ccccc23)n[nH]1	47%	50.6%	64.9%	77.5%	72.1%	45.6%	84.3%	28%
CC(C)C[C@H](NC(=O)Cn1ccc(NCc2ccccc2)cc1=O)B(O)O	-14.6% (active)	3.58% (active)	-62.2% (active)	4.73% (active)	28.9%	-47.7% (active)	0.885% (active)	24.7%
COc1ccc(Cn2c(SC)nc(=O)n(Cc3ccc(Cl)cc3)c2=O)cc1	81.8%	97%	111%	103%	92%	93.9%	103%	97.5%
COc1ccc(/C=C(\C#N)c2ccc([N+](=O)[O-])cc2)c2ccccc12	46.9%	27.9%	62.6%	74.4%	71.8%	43.4%	80%	75.6%
O=C(O)c1cn(C2CC2)c2cc(N3CCN(S(=O)(=O)c4ccc(Cl)c(Cl)c4)CC3)c(F)cc2c1=O	16.3%	-4.65% (active)	13%	20.7%	13.5%	3.95% (active)	24.8%	14.6%
O=C(Nc1ccc(I)cc1)c1cccc([N+](=O)[O-])c1O	9.64% (active)	4.69% (active)	14.2%	21.7%	7.91% (active)	8.14% (active)	19.9%	14.1%
COC1=CC(c2ccc[nH]2)=N/C1=C\c1[nH]c(C)c(CCCn2cc(CCCCCCCCC[C@@H]3Cc4cc(O)ccc4C4CC[C@]5(C)[C@@H](O)CC[C@H]5C43)nn2)c1C (stereo partly specified)	38.4%	67.6%	72.4%	44.8%	16.4%	37.3%	36.4%	16.2%
COc1ccc(NC(=O)c2cc3ccccc3nc2Nc2cc(OC)c(OC)c(OC)c2)cc1	27.1%	52.8%	63.9%	75.1%	39.4%	48.2%	89%	37.9%
CCCCOc1nc2c(C)cccc2cc1C1CNC(=O)c2ccccc2N1 (stereo unspecified)	58.4%	74.5%	4.51% (active)	42.3%	15.8%	45.9%	101%	56.4%
COc1ccc2c(c1)C=CC(C#N)N2C(=O)c1ccccc1 (stereo unspecified)	69.8%	0.256% (active)	-52.4% (active)	21.6%	15%	8.13% (active)	18.6%	13.4%

SMILES	growth (T-47D breast)	growth (BT-549 breast)	growth (MDA-MB-435 melanoma)	growth (SW-620 colon)	growth (MCF7 breast)	growth (HCT-116 colon)	growth (HCC-2998 colon)	growth (KM12 colon)
Cc1cc(N/C=c2\sc3ncnn3c2=O)no1	96.1%	104%	97.6%	98.8%	86.1%	95.1%	96.9%	84.3%
O=C(CNc1ccc(Cl)cc1)Nc1ccc(-c2nc3ccccc3s2)cc1	4.58% (active)	16.7%	62.8%	22.6%	11.5%	23.3%	-16.2% (active)	80.7%
CCN(C(=O)c1cc2ccccc2[nH]1)[C@H]1CCC[C@@H](NCc2ccc(OC)cc2)C1	82.7%	102%	93.1%	91.2%	84%	92.1%	78.3%	90.4%
Cc1ccc(Cn2c(-c3cccs3)nc3ccccc32)cc1	72.5%	128%	111%	81.2%	87.7%	76.5%	94.9%	96%
CC(C)(C)c1cn2cccc(C(=O)N3CCN(CC(=O)Nc4ccc(Cl)cc4C(=O)c4ccccc4Cl)CC3)c2n1	31.8%	-15.1% (active)	63.4%	60.6%	43.8%	33.3%	–	54.2%
Nc1nc(N)c2nc(CNc3ccc(C(=O)CC(CCC(=O)O)C(=O)O)cc3)cnc2n1 (stereo unspecified)	49.5%	63.3%	34.4%	25.7%	22.8%	21.6%	–	32.2%
Clc1ccc(/C=C/c2nc(N3CCOCC3)c3nc(Cl)c(Cl)cc3n2)cc1	73%	93.6%	98.1%	114%	56.8%	83.7%	94.4%	114%
CC1(C)OC2COC3(C(=O)O)OC(C)(C)OC3C2O1 (stereo unspecified)	90.2%	106%	93.8%	98.2%	–	114%	97.6%	98.4%
O=[N+]([O-])c1c(S(=O)(=O)O)cc2cc(S(=O)(=O)O)ccc2c1[N+](=O)[O-]	109%	104%	105%	105%	97.7%	98.2%	99.2%	91.5%
Cc1ccc(C2=NN(c3ccc(S(=O)(=O)NC(=O)NCc4ccccc4)cc3)C(c3ccc(N(C)C)cc3)C2)c(C)c1 (stereo unspecified)	47.3%	40.9%	1% (active)	59.5%	–	39.7%	27.7%	34.5%
CC(C)CCN(CCCNc1c2c(nc3ccccc13)CCCC2)CCC(C)C	98.8%	91.3%	89.3%	79.9%	69.9%	63.7%	69.7%	105%
COc1ccc(C(=O)N2CCN(C(=O)c3cc(OC)c(OC)c(OC)c3)CC2)cc1OCCCCOc1cc2c(cc1OC)C(=O)N1CCC[C@H]1C=N2	85.4%	115%	108%	110%	98.8%	101%	–	129%
Cc1cc(Cl)ccc1OC(C)C(=O)Nc1nnc(C2CC2)s1 (stereo unspecified)	90.9%	116%	102%	103%	112%	94.7%	–	107%
OCc1c(-c2ccccc2)nc2sccn12	104%	59.3%	114%	98.3%	103%	104%	–	97.6%
CCC(C)NCC(=O)O (stereo unspecified)	86.3%	110%	101%	105%	–	99.9%	101%	105%
O=C(/C=C/CN1CCOCC1)Nc1cc2c(Nc3cccc(Cl)c3F)ncnc2cc1OCCOC(F)F	15.1%	86%	97.2%	90.7%	–	82.9%	86.2%	90.2%
CCn1cc(C(=O)O)c(=O)c2cc(F)c(N3CCN(S(=O)(=O)c4ccc(OC)c(OC)c4)CC3)cc21	87.2%	105%	98.9%	113%	–	105%	104%	96.2%
COc1ccc(C2CC(=O)Nc3c2c(C)nn3-c2nc3ccccc3[nH]2)cc1OC (stereo unspecified)	65.7%	75.5%	24.7%	78.3%	46.4%	17.4%	96.5%	82.6%
C=CCn1c(C)nc2ccc(Nc3nc(Nc4ccc(F)cc4)nc4ccccc34)cc21	35%	59.2%	57.1%	46.1%	26.1%	26.9%	80.6%	36.6%
